This is a sample that favours compounds with a hit; in the whole collection about 3% have one here.
esBAF inh = Bmi1 luciferase reporter increase in mESCs, primary screen, esBAF inhibitor project, mouse ES cells, Bmi1 luciferase knock-in, single point. 24 h; 100% = twice the neutral-well signal. reporter increase, % at 12.5 µM. 2% of 350,000 active. AID 602393, 2012; in the data active = activation above about 40%; inconclusive = no clear call, values can overlap the other calls;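 also: 0% = median of the plate's neutral control wells and 100% = double that signal; a rise in the Bmi1 reporter signal indicates esBAF inhibition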
C2C12 statin = suppressors of statin myotoxicity in C2C12 myotubes, primary screen, cell-based, single point, plate reader. C2C12 myotubes + simvastatin, ATP luminescence, 48 h; scaled: DMSO 0, geranylgeraniol control 100. rescue of ATP level, % at 7.49 µM. 0.78% of 330,000 active. AID 602340, 2012;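 active = mean ATP rescue above about 67%, or every replicate alone reaching that limit, limit read from the data, passing the limit was not always enough; inconclusive = no clear call, values can overlap the other calls; inactive = mean under the limit and some replicate under it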;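 also: myotubes were challenged with 10 µM simvastatin during compound exposure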
MITF act = activators of MITF-driven TRPM1 promoter reporter, primary screen, cell-based, SK-MEL-5, luciferase, single point | SK-MEL-5 TRPM1-promoter luciferase, 24 h; % of positive control, neutral wells = 0 | activation, % at 12.5 µM | 0.75% of 300,000 active | AID 588334, 2011;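 active = mean activation of at least 80% with every replicate also reaching 80%; inconclusive = mean reaches 80% but some replicate falls short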;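 also: 0% = neutral control wells and 100% = parthenolide positive control wells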
Wnt bcat act = Wnt/beta-catenin pathway activators, primary screen, cell-based, plate reader, single point. Wnt/beta-catenin reporter cell assay, activator. activation, % at 9.35 µM. 1.2% of 300,000 active. AID 743398, 2014; in the data active = activation above about 30%, passing the limit was not always enough; inconclusive = no clear call, values can overlap the other calls;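 also: 0% = neutral control wells and 100% = positive control wells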
* hit, by the source's call; ? = inconclusive; . = not tested or not shown.

SMILES | esBAF inh | C2C12 statin | MITF act | Wnt bcat act
COC(=O)c1cc(Nc2cc(C)c3c(O)cccc3n2)cc(C(=O)OC)c1 | 0 | 6 | 18 | 1
CO[C@@H]1CN(C)C(=O)c2ccc(NC(=O)c3cccnc3)cc2OC[C@@H](C)N(CC2CC2)C[C@H]1C | -2 | -5 | . | .
O=C(NC1CCN(C(=O)NCc2ccccc2)CC1)c1ccccc1 | 0 | 1 | 1 | 0
O=C(C[C@@H]1C=C[C@H](NC(=O)Nc2ccccc2F)[C@H](CO)O1)NCc1ccc(Cl)cc1 | 3 | 4 | . | .
O=c1[nH]c(-c2ccccc2)nnc1-c1ccccc1 | 25 | -9 | 32 | 32*
Fc1ccc(-c2nc3ccccc3[nH]2)cc1 | 70* | -3 | 67 | 58*
C[C@H](NC(=O)C[C@H]1CC[C@H](NC(=O)C2CC2)[C@H](CO)O1)c1ccccc1 | 0 | 1 | . | .
Cc1c(NC(=O)C(Sc2ccccc2)c2ccccc2)cccc1[N+](=O)[O-] (stereo unspecified) | -10 | 112* | 16 | -3
C[C@@H]1CN([C@@H](C)CO)C(=O)Cc2cc(NC(=O)CCC(F)(F)F)ccc2O[C@@H]1CN(C)Cc1ccc(Oc2ccccc2)cc1 | 0 | -12 | . | .
Cc1cc(C)c2c(n1)sc1c(=O)n(CC(=O)c3ccccc3)cnc12 | 47* | -5 | . | ?
Cn1ccsc1=NC(=O)c1cccc(OC(F)F)c1 | 53* | 3 | 69 | 22
C[C@@H]1CN([C@@H](C)CO)C(=O)c2cc(NC(=O)Nc3ccc(F)cc3)ccc2O[C@@H]1CN(C)S(=O)(=O)c1ccccc1 | 10 | -50 | . | .
C[C@H](CO)N1C[C@H](C)[C@@H](CN(C)CC2CCOCC2)Oc2cc(C#CC3CC3)ccc2S1(=O)=O | -4 | -33 | . | .
COc1ccc(C(=O)C=Cc2cccs2)c(O)c1 | 45* | 4 | 69 | 48*
CO[C@H]1CN(C)C(=O)c2ccc(NC(=O)Nc3cccc(F)c3)cc2OC[C@@H](C)N(C(=O)C2CC2)C[C@H]1C | -4 | 17 | . | .
CN(C)C1=NC[C@H](Cc2ccccc2)N1CC1CCCCCC1 | 2 | 97* | 7 | -5
O=C(Nc1nnc(Cc2ccccc2)s1)c1cccs1 | 44* | 3 | 46 | .
O=C(NCCc1ccccc1)c1ccc2nc(-c3ccco3)c(-c3ccco3)nc2c1 | -2 | -42 | . | .
Cc1ccc(N/C=C2/Sc3ccccc3NC2=O)cc1 | . | . | 56 | 37*
CCC(C)[C@H](NC(=O)Nc1ccc(C(C)=O)cc1)C(=O)OC (stereo partly specified) | -1 | 93* | 2 | .
O=C(Nc1ccccc1)c1ccc(-c2ccccc2Cl)o1 | 53* | -14 | 89* | 29
C[C@H](CO)N1C[C@H](C)[C@H](CN(C)Cc2ccc(Oc3ccccc3)cc2)Oc2c(NC(=O)NC3CCCCC3)cccc2C1=O | 0 | . | . | .
CO[C@@H]1CN(C)C(=O)c2cc(NC(=O)Nc3ccc(Cl)cc3)ccc2OC[C@H](C)N(C(=O)Nc2c(C)noc2C)C[C@@H]1C | 3 | -18 | . | .
O=C(COc1ccc(Br)cc1Cl)NC(=O)NC1CCCC1 | 51* | -1 | 93* | 38*
CCOc1ccc(C(=O)NC2CCCCCCC2)cc1 | . | . | 79 | 42*
SMILES | esBAF inh | C2C12 statin | MITF act | Wnt bcat act
O=C(CSc1nc(-c2ccccc2)c(-c2ccccc2)o1)Nc1nnc(-c2ccccc2)s1 | 8 | 9 | -4 | .
O=C(Nc1ccccc1Br)c1ccc(N2CCCC2=O)cc1 | 55* | -3 | 87* | 37*
C[C@@H]1CCCCO[C@@H](CN(C)Cc2ccc(C(F)(F)F)cc2)[C@H](C)CN([C@@H](C)CO)C(=O)c2cc(NC(=O)c3ccncc3)ccc2O1 | 4 | 121* | . | .
CC(C)C#Cc1cnc2c(c1)C(=O)N([C@H](C)CO)C[C@H](C)[C@H](CN(C)C(=O)Nc1ccc(F)cc1)O2 | 15 | 26 | . | .
CCN(CC)C(=O)c1cc2sc3ccccc3c2s1 | 80* | -45 | 98* | .
Cn1nnc(NC(=O)C(c2ccccc2)c2ccccc2)n1 | -2 | -1 | -10 | 40*
CC(=O)c1c(C)[nH]c(C(=O)OCC(=O)NCCc2ccc(F)cc2)c1C | 5 | 10 | 4 | -4
Cn1c(=O)[nH]c(=O)c2c1nc1n2CCN1Cc1ccccc1 | 2 | -17 | -7 | .
CC1(C)NC(=O)N(CC(O)Cn2nnc3ccccc32)C1=O (stereo unspecified) | -1 | 131* | 10 | -1
CSc1ncccc1C(=O)OCC(=O)c1ccc(Cl)s1 | 7 | 15 | . | -1
O=C(CSc1nnnn1C1CCCC1)Nc1ccc2c(c1)OCO2 | -2 | -9 | 6 | .
C[C@@H]1CN([C@@H](C)CO)C(=O)Cc2cc(NS(=O)(=O)c3cn(C)cn3)ccc2O[C@@H]1CN(C)S(C)(=O)=O | -1 | 29 | . | .
Cn1c(O)c(/C=N/NC(=O)c2cc3ccccc3cc2O)c2ccccc21 | 47* | -71 | . | 8
COc1cc(OC)cc(-c2cc3cc4c(cc3cn2)OCO4)c1 | -16 | -61 | 31 | .
COc1cc(C=O)ccc1OCc1ccccc1Br | . | . | 42 | 23
CCc1ccc(C(=O)COC(=O)c2cccs2)cc1 | 34 | 19 | ? | 62*
CCC(C)NC(=O)c1cc(-c2ccc3c(c2)OCO3)on1 (stereo unspecified) | 3 | -14 | 88* | 41*
CN1CCSc2ccc(C(=O)Nc3cccc(F)c3)cc21 | 50* | -10 | 65 | 10
COc1cc(Cl)ccc1OCc1cc(C(=O)N(C)CCc2cnn(C)c2)no1 | 88* | 5 | 74 | 26
CN(c1ccc(O)cc1)S(=O)(=O)c1ccc2ccccc2c1 | 58* | 0 | 33 | 0
O=C1NCCN/C1=C\C(=O)c1ccc(Cl)cc1 | . | . | . | -4
COc1cc(CNc2ccc(N3CCN(C(C)=O)CC3)cc2)ccc1OCc1ccccc1 | . | . | -7 | 40*
COCCSc1nnc(NC(=O)c2ccc3c(c2)OCO3)s1 | . | . | 38 | 47*
COc1cc(NC(=O)c2cc3ccccc3o2)c(OC)cc1Br | 1 | -10 | -6 | .
COc1ccc(S(=O)(=O)Nc2ccc3c(c2)C(=O)N([C@@H](C)CO)C[C@@H](C)[C@@H](CN(C)S(=O)(=O)c2ccc(F)cc2)OCCCC[C@@H](C)O3)cc1 | 3 | 133* | . | .
SMILES | esBAF inh | C2C12 statin | MITF act | Wnt bcat act
N#Cc1ccc(C(=O)NC2=NCCS2)cc1 | 48* | 3 | 62 | 13
O=C(CCc1ccccc1)Nc1ccc(N2CCCCC2)cc1 | 50* | -14 | 67 | .
Fc1ccc(-c2nnc(-c3ccc(Cl)cc3Cl)o2)cc1 | 31 | 2 | . | 20
COc1ccc(N2CSC3=C(C#N)C(c4cc(OC)c(OC)cc4OC)CC(=O)N3C2)c(OC)c1 (stereo unspecified) | 10 | 12 | . | -2
C#CCN1C(=O)S/C(=C\c2ccc(-c3ccc(Cl)c(C(=O)O)c3)o2)C1=O | 38 | 1 | 27 | 31*
CCCNC(=O)[C@H]1[C@H](CO)[C@H]2Cn3c(ccc(C4=CCCC4)c3=O)[C@@H]1N2C(=O)CC | 2 | -16 | . | .

Assay outcomes deposited in PubChem BioAssay by Broad Institute.
